# Target: SCAF4
# Test: pooled miR-30 sensor sort-seq; sequence = guide strand
# Conditions: shRNA
row,Sequence,sensor-assay potency score (higher = more potent)
1,TCTACCTGAATTGAACTGCTGC,0.449
2,TTTAATAGCAGCTTTAGTGATG,-0.529
3,TTTCTTGAGATCGAGATCGGGG,-0.563
4,TTACACTTTTTGATGAACTTTT,-0.768
5,TTAGTGATGAGAATCATCTTGG,0.534
6,TAACATTTTCTGCTACTGGGGC,-0.447
7,TTGAGTTGTCTGAAACAGCTGA,0.384

# Target: SCAPER
# Test: as above
# Conditions: shRNA
row,Sequence,sensor-assay potency score (higher = more potent)
1,ATAATCTGCAAGGACATCGTTC,-0.342
2,TTTTCTTCCATCATCCTGCGTC,0.186
3,TTCATCTGGAACATAAACCGTC,0.155
4,TTGAGCATCTGTCTTCTCTAGC,-0.0428
5,TTGAGTGTAATTCTCCTTGGGA,0.0508
6,TTAACAATTCTTCTACACGGGC,-0.521
7,TTGATCTAGCAATTCTTCCTTC,0.245
8,TTCTTTATCACTGTCATCCTTT,0.0905
9,TTATTTTACAGTCCACTGCAGT,-0.733
10,TAAACATTGATTGCATTGCAGA,-1.19
11,TTACATTCGACCACACTCTGAT,0.939

# Target: SCG3
# Test: as above
# Conditions: shRNA
row,Sequence,sensor-assay potency score (higher = more potent)
1,TTCTTCATGACTCTTCTCTGAT,0.0122
2,TTCTTATAGATTGTCTTTCTTT,-0.774
3,TTTCAAGGTAGGAAACACCTTC,0.087
4,TAGTTGATGAAGACCATCTGGA,0.192
5,TTTATGATCCAATCCACTCTTA,-0.0664
6,TAGTTTAGAAACAATCTTGTCA,0.211
7,TTGTCATGTTTCTTCAACCATT,-1.02
8,TAATCTTGTCTTCTTCTGCTTC,-0.063
9,TAGTAGAGTCATAATCATCGAT,0.0703
10,TATTGTTCCATATTTCACCATC,-0.949
11,TTAATTTTTGTAAAACCTCTGC,-0.0676

# Target: SCGB1D4
# Test: as above
# Conditions: shRNA
row,Sequence,sensor-assay potency score (higher = more potent)
1,AAGTTTGGCAACTTGGAGGTTT,-0.0937
2,TTTTTAGTGAAGATCAGGGTGT,0.0112
3,TATCTGATCGGTGCAGTGCTTC,-0.707
4,TTAAAAGATATCTGATCGGTGC,0.0419
5,AAAGATATCTGATCGGTGCAGT,0.161
6,TGATCTCAGAAGCAACAGCTGG,-1.12
7,TTTCAATGAGAGTCGTTTCTTA,0.178
8,TTCAATGAGAGTCGTTTCTTAA,-0.987
9,TCTTAAAAGATATCTGATCGGT,-0.48
10,AATAAGAAGACTGTGATCTCAG,0.355
11,ATTAAGTTTGGCAACTTGGAGG,-1.05

# Reference: the OligoGym collection
